Tau fibril FP – inhibitors of human tau fibril formation; P10636; K18 P301L tau heparin fibrillization, Alexa594 FP, 6 h; Potency, µM (highest dose often 57.7 µM), for the others: at the top dose activity, negative = inhibition, hits mostly inhibitors; 280,000 compounds, 0.39% hits; also: nearly all actives have a fitted effect of over 55% in size
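Recombinant K18 P301L […], labeled with Alexa 594 at 0.24 uM over 15 uM unlabeled; heparin inducer 20 uM final; 37 C, 6 hr; FP endpoint.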
TR SRC2 fluor cs – alters Texas Red total fluorescence, flagging assay interference. 280,000 compounds, 0.29% hits. Potency, µM (series often up to 106 µM), for inactives: top-dose fluorescence change, negative = quenching. TRb/SRC2 Texas Red total fluorescence interference; active = well fitted curve in either direction with a large enough effect; inconclusive = small, poorly fitted or top-dose-only effect
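Human TRβ ligand-binding domain (0.6 uM) and Texas Red SRC2 peptide (20 nM) in Tris buffer with 1 uM T3 and 5% DMSO were incubated with pinned compound for 5 hr at ambient temperature. Total fluorescence was computed as S + 2P (555/632 nm).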
Tau fibril ThT – inhibitors of human tau fibril formation, thioflavin T binding. recombinant tau K18 P301L, heparin-induced fibrillization, ThT fluorescence. Potency, µM (titrated, usually from 57.4 µM), without a hit: top-dose activity, negative = inhibition, usual class: inhibitors. 270,000 compounds, 2.1% hits; also: nearly all actives have a fitted effect of over 55% in size
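Recombinant human tau K18 fragment […] carrying P301L, 15 uM unlabeled plus 0.24 uM Alexa 594-labeled, was fibrillized with 20 uM heparin in 100 mM sodium acetate pH 7 for 6 hr at 37 C; 30 uM ThT fluorescence read after 1 hr.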
Tau fluor cs – counter-screen for tau fibril formation inhibitors. tau K18 P301L Alexa594 fluorescence, heparin fibrillization. 280,000 compounds, 0.93% hits. Potency, µM (doses to about 57.7 µM), without a hit: at the top dose activity change, negative = decrease. AID 1463; also: nearly all actives have a fitted effect of over 55% in size
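Human tau K18 P301L (15 uM unlabeled, 0.24 uM Alexa 594-labeled) in 100 mM sodium acetate pH 7 with 20 uM heparin, 6 hr at 37 C. ThT 30 uM added, 1 hr ambient; Alexa 594 FP and total fluorescence read at 555/632 nm.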
GoLoco inh red – blocks human Gai1 binding to RGS12 GoLoco peptide, red readout; 230,000 compounds, 0.44% hits; AID 880; P63096; Gai1:RGS12 GoLoco peptide FP, rhodamine, 10 min; Potency, µM (series often up to 61.6 µM), for inactives: top-dose activity, negative = inhibition, usual class: inhibitors; active = well fitted inhibition curve with a large enough effect, not every such curve was filed as active; inactive = no such curve, though single readings can be large or run the other way; also: nearly all actives have a fitted effect of over 30% in size
TRb SRC2 PPI – inhibitors of human thyroid hormone receptor beta-SRC2 interaction; P10828; TRbeta-SRC2 peptide binding, fluorescence polarization; receptor liganded with 1 µM T3; Potency, µM (series often up to 106 µM), without a hit: top-dose activity change, negative = inhibition, hits mostly inhibitors; 280,000 compounds, 0.065% hits; AID 1469;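 also: plate controls were bound peptide for no effect and peptide without receptor for full effect; nearly all actives have a fitted effect of over 50% in size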
Target sequence (P10828 whole entry, looked up): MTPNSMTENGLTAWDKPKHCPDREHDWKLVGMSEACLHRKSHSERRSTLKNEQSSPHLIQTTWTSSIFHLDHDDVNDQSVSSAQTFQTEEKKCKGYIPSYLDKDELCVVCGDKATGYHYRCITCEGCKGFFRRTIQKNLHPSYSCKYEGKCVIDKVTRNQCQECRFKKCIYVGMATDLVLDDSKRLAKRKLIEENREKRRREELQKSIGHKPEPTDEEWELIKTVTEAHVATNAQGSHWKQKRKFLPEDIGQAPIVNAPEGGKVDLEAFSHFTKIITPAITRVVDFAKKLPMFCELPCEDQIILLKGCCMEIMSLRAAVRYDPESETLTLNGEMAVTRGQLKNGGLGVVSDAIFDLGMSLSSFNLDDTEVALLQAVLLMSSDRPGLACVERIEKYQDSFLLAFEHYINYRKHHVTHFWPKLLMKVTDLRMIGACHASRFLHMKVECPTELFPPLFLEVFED
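TRb LBD 0.6 uM + Texas Red SRC2 peptide 20 nM, 1 uM T3, Tris buffer w/ 5% DMSO; compound pinned, 5 h RT; FP read ex 555/em 632; normalized to unbound and bound controls.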
Numbers without * were called inactive; [ ] = dose if it differs, or a comment. Hits are enriched below; roughly 3.1% of the tested compounds scored in any of these assays. Unless noted, calls follow the shape of the dose curve; as a rule, active = well fitted curve in the direction sought with a large enough effect; inconclusive = small, poorly fitted or top-dose-only effect, or another doubt; inactive = no such curve, though single readings can be large; an effect the other way counts as inactive or inconclusive. Unless noted, % is scaled to controls: 0 for no effect and ±100 for the full control effect; potency is read from the fitted curve at half-maximal effect.

CCOC(=O)c1c(N)sc(=S)c2c1CCC2 was read as Tau fibril FP inconclusive, TR SRC2 fluor cs -8%, Tau fibril ThT 25µM*, Tau fluor cs inconclusive, GoLoco inh red 12% and TRb SRC2 PPI -19%.
`COc1cc(/C=C(\C#N)c2nc3ccccc3[nH]2)cc(OC)c1O` gave Tau fibril FP inconclusive, TR SRC2 fluor cs -18%, Tau fibril ThT 7.1µM*, Tau fluor cs inconclusive, GoLoco inh red 217% and TRb SRC2 PPI 2%.
`COc1cc(N2CCCC2)c(OC)cc1/C=C1/NC(=S)NC1=O` gave Tau fibril FP -6%, TR SRC2 fluor cs -5%, Tau fibril ThT 11µM*, Tau fluor cs inconclusive, GoLoco inh red 108% and TRb SRC2 PPI 1%.
`Nc1[nH][nH]c(=O)c1N=Nc1cccc(Cl)c1` gave Tau fibril FP 6%, TR SRC2 fluor cs -7%, Tau fibril ThT inconclusive, Tau fluor cs inconclusive, GoLoco inh red 10% and TRb SRC2 PPI 0%.
`COC(=O)/C(C#N)=C1/C=Cc2ccccc2N1C` gave Tau fibril FP -4%, TR SRC2 fluor cs -3%, Tau fibril ThT -13%, Tau fluor cs -4%, GoLoco inh red 13% and TRb SRC2 PPI -8%.
For COc1ccc(Cl)cc1Nc1nc(-c2sc(NC(=O)CC(C)C)nc2C)cs1 the results were Tau fibril FP 9%, TR SRC2 fluor cs -1%, Tau fibril ThT inconclusive, Tau fluor cs inconclusive, GoLoco inh red 8% and TRb SRC2 PPI -5%.
Screening Cc1ccc(S(=O)(=O)c2c(Nc3cc(F)ccc3F)sc(C(=O)c3ccc(F)cc3)c2N)cc1 returned Tau fibril FP inconclusive, TR SRC2 fluor cs 2%, Tau fibril ThT -2%, Tau fluor cs -18% and TRb SRC2 PPI -3%.
`O=C(OCn1ncc(Br)c(Br)c1=O)c1c(F)cccc1F` gave Tau fibril FP inconclusive, TR SRC2 fluor cs -4%, Tau fibril ThT 7.1µM*, Tau fluor cs -18%, GoLoco inh red -7% and TRb SRC2 PPI -2%.
`CCOC(=O)c1ccc(NC(=O)C(C)N2C(=O)c3ccccc3C2=O)cc1` (centres undefined) gave Tau fibril FP 1%, TR SRC2 fluor cs 2%, Tau fibril ThT -8%, Tau fluor cs -11%, GoLoco inh red -1% and TRb SRC2 PPI 1%.
`COc1cc(/C=C(/C#N)c2nc(-c3cc4ccccc4oc3=O)cs2)ccc1O` gave Tau fibril FP 15%, TR SRC2 fluor cs 8%, Tau fibril ThT 4.5µM*, Tau fluor cs inconclusive and TRb SRC2 PPI -9%.
`CCCC(C(=O)NCC1CCCO1)N(Cc1ccco1)C(=O)CNS(=O)(=O)c1ccc(F)cc1` (centres undefined) gave Tau fibril FP -11%, TR SRC2 fluor cs -3%, Tau fibril ThT -9%, Tau fluor cs -2%, GoLoco inh red 3% and TRb SRC2 PPI -7%.
For COC(=O)[C@H]1[C@H]2C[C@@H]3c4[nH]c5cc(OC)ccc5c4CCN3C[C@H]2C[C@@H](OC(=O)c2cc(OC)c(OC)c(OC)c2)[C@@H]1OC the results were Tau fibril FP 7%, TR SRC2 fluor cs 4%, Tau fibril ThT inconclusive, Tau fluor cs 13µM*[quencher], GoLoco inh red 1% and TRb SRC2 PPI 6%.
`N#C/C(=C/c1ccc(-c2ccc(S(N)(=O)=O)cc2)o1)C(=O)Nc1ccccc1` gave Tau fibril FP 3%, TR SRC2 fluor cs -26%, Tau fibril ThT inconclusive, Tau fluor cs -18%, GoLoco inh red 14% and TRb SRC2 PPI inconclusive.
O=[N+]([O-])c1cc(S(=O)(=O)Nc2ccccc2)ccc1N1CCN(c2ccc(O)cc2)CC1 was read as Tau fibril FP 9%, TR SRC2 fluor cs -1%, Tau fibril ThT -6%, Tau fluor cs -2%, GoLoco inh red 8% and TRb SRC2 PPI -8%.

Screening data from PubChem BioAssay.
